Test results as given in article PMC11006913.
Changes are numbered by the printed parent chain.

Experiments:
Test in all cases: PBM; 200 nM protein, PBS
Conditions in all cases: dsDNA, one strand shown
[1] = molecular target: HOXC10 (Homo sapiens, UniProt Q9NYD6 254-340)
[2] = molecular target: MSX2 (Homo sapiens, UniProt P35548 130-214, R199I)
[3] = molecular target: HOXC10 (Homo sapiens, UniProt Q9NYD6 254-340, K271E)
[4] = molecular target: MSX2 (Homo sapiens, UniProt P35548 130-214)
[5] = molecular target: MSX2 (Homo sapiens, UniProt P35548 130-214, F161Y)
[6] = molecular target: HOXA2 (Homo sapiens, UniProt O43364 129-215, R185T)
[7] = molecular target: HOXA2 (Homo sapiens, UniProt O43364 129-215, R185K)
[8] = molecular target: HOXA2 (Homo sapiens, UniProt O43364 129-215, Y150S)
[9] = molecular target: HOXA2 (Homo sapiens, UniProt O43364 129-215)
[10] = molecular target: HOXB6 (Homo sapiens, UniProt P17509 132-218, K202E)
[11] = molecular target: HOXD13 (Homo sapiens, UniProt P35453 263-343, T313R)
[12] = molecular target: HOXD13 (Homo sapiens, UniProt P35453 263-343)
[13] = molecular target: HOXD13 (Homo sapiens, UniProt P35453 263-343, T313A)
[14] = molecular target: HOXB6 (Homo sapiens, UniProt P17509 132-218)
[15] = molecular target: ALX4 (Homo sapiens, UniProt Q9H161 200-286)
[16] = molecular target: ALX4 (Homo sapiens, UniProt Q9H161 200-286, Q225E)
[17] = molecular target: T1, PAX4 (Homo sapiens, UniProt O43316 9-242, R200K)
T1 sequence: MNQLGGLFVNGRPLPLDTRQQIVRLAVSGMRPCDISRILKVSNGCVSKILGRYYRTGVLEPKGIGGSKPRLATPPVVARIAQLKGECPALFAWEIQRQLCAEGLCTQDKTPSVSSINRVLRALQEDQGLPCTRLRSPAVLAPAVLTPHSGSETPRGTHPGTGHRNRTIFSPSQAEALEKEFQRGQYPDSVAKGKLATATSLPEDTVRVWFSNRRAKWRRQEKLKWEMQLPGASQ

[18] = molecular target: PRRX1 (Homo sapiens, UniProt P54821 80-166, F113S)
[19] = molecular target: T2, PAX4 (Homo sapiens, UniProt O43316 9-242)
T2 sequence: T1 sequence with K192R

[20] = molecular target: T3, PAX4 (Homo sapiens, UniProt O43316 9-242, R200Q)
T3 sequence: T1 sequence with K192Q

[21] = molecular target: T4, PAX4 (Homo sapiens, UniProt O43316 9-242, F177V)
T4 sequence: T1 sequence with F169V, K192R

[22] = molecular target: T5, PAX4 (Homo sapiens, UniProt O43316 9-242, F177Y)
T5 sequence: T1 sequence with F169Y, K192R

[23] = molecular target: T6, PAX4 (Homo sapiens, UniProt O43316 9-242, R227W)
T6 sequence: T1 sequence with K192R, R219W

[24] = molecular target: PRRX1 (Homo sapiens, UniProt P54821 80-166)
PRRX1 (Homo sapiens, UniProt P54821 80-166), sequence (P54821 80-166): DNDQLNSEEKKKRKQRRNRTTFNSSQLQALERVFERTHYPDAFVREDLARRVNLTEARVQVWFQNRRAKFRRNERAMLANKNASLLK

MSX2 (Homo sapiens, UniProt P35548 130-214, R199I), sequence (P35548 130-214 R199I): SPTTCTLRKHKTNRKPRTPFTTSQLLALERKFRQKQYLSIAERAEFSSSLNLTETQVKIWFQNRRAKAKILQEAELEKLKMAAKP
MSX2 (Homo sapiens, UniProt P35548 130-214), sequence (P35548 130-214): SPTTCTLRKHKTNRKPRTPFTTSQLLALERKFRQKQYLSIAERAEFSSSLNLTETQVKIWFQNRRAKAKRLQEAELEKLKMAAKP
HOXD13 (Homo sapiens, UniProt P35453 263-343), sequence (P35453 263-343): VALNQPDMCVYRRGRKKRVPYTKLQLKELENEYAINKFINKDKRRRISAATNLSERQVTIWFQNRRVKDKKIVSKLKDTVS
HOXC10 (Homo sapiens, UniProt Q9NYD6 254-340, K271E), sequence (Q9NYD6 254-340 K271E): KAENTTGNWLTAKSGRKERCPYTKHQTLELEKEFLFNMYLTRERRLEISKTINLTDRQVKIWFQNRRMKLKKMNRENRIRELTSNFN
MSX2 (Homo sapiens, UniProt P35548 130-214, F161Y), sequence (P35548 130-214 F161Y): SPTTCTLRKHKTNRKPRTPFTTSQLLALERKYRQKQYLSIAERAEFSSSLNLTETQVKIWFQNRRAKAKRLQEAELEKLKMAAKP
HOXC10 (Homo sapiens, UniProt Q9NYD6 254-340), sequence (Q9NYD6 254-340): as the sequence (Q9NYD6 254-340 K271E) above, with E18K counted along it
HOXD13 (Homo sapiens, UniProt P35453 263-343, T313R), sequence (P35453 263-343 T313R): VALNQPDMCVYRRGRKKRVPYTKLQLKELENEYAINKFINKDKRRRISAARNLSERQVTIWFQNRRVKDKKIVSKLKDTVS
HOXB6 (Homo sapiens, UniProt P17509 132-218, K202E), sequence (P17509 132-218 K202E): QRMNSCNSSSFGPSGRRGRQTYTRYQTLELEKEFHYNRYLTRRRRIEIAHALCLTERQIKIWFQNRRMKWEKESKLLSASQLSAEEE
HOXD13 (Homo sapiens, UniProt P35453 263-343, T313A), sequence (P35453 263-343 T313A): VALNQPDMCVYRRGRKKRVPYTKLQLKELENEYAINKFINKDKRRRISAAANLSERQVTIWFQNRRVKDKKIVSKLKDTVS
HOXB6 (Homo sapiens, UniProt P17509 132-218), sequence (P17509 132-218): as the sequence (P17509 132-218 K202E) above, with E71K counted along it
HOXA2 (Homo sapiens, UniProt O43364 129-215, Y150S), sequence (O43364 129-215 Y150S): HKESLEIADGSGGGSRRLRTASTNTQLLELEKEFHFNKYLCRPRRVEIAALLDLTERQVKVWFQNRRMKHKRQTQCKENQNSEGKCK
PRRX1 (Homo sapiens, UniProt P54821 80-166, F113S), sequence (P54821 80-166 F113S): as the sequence (P54821 80-166) above, with F34S counted along it
ALX4 (Homo sapiens, UniProt Q9H161 200-286, Q225E), sequence (Q9H161 200-286 Q225E): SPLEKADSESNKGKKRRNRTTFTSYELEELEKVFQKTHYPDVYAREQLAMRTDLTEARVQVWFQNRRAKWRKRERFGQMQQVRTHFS
ALX4 (Homo sapiens, UniProt Q9H161 200-286), sequence (Q9H161 200-286): as the sequence (Q9H161 200-286 Q225E) above, with E26Q counted along it
HOXA2 (Homo sapiens, UniProt O43364 129-215, R185K), sequence (O43364 129-215 R185K): as the sequence (O43364 129-215 Y150S) above, with S22Y, R57K counted along it
HOXA2 (Homo sapiens, UniProt O43364 129-215), sequence (O43364 129-215): as the sequence (O43364 129-215 Y150S) above, with S22Y counted along it
HOXA2 (Homo sapiens, UniProt O43364 129-215, R185T), sequence (O43364 129-215 R185T): as the sequence (O43364 129-215 Y150S) above, with S22Y, R57T counted along it

Sequence: AGTCGGCG
- binding signal [1]: 10.1 upbm affinity estimate (log intensity, higher = more binding, comparable within an allelic series)
- binding signal [2]: 9.6 upbm affinity estimate (log intensity, higher = more binding, comparable within an allelic series)
- binding signal [3]: 10.1 upbm affinity estimate (log intensity, higher = more binding, comparable within an allelic series)
- binding signal [4]: 9.58 upbm affinity estimate (log intensity, higher = more binding, comparable within an allelic series)
- binding signal [5]: 9.6 upbm affinity estimate (log intensity, higher = more binding, comparable within an allelic series)

Sequence: GCCCGCAC
- binding signal [1]: 10.1 upbm affinity estimate (log intensity, higher = more binding, comparable within an allelic series)
- binding signal [6]: 7.43 upbm affinity estimate (log intensity, higher = more binding, comparable within an allelic series)
- binding signal [2]: 9.56 upbm affinity estimate (log intensity, higher = more binding, comparable within an allelic series)
- binding signal [7]: 10.2 upbm affinity estimate (log intensity, higher = more binding, comparable within an allelic series)
- binding signal [3]: 9.97 upbm affinity estimate (log intensity, higher = more binding, comparable within an allelic series)
- binding signal [4]: 9.65 upbm affinity estimate (log intensity, higher = more binding, comparable within an allelic series)
- binding signal [5]: 9.65 upbm affinity estimate (log intensity, higher = more binding, comparable within an allelic series)
- binding signal [8]: 10.4 upbm affinity estimate (log intensity, higher = more binding, comparable within an allelic series)
- binding signal [9]: 7.36 upbm affinity estimate (log intensity, higher = more binding, comparable within an allelic series)

Sequence: GGCTAGCC
- binding signal [1]: 9.92 upbm affinity estimate (log intensity, higher = more binding, comparable within an allelic series)
- binding signal [10]: 8.91 upbm affinity estimate (log intensity, higher = more binding, comparable within an allelic series)
- binding signal [2]: 9.46 upbm affinity estimate (log intensity, higher = more binding, comparable within an allelic series)
- binding signal [11]: 9.4 upbm affinity estimate (log intensity, higher = more binding, comparable within an allelic series)
- binding signal [12]: 9.37 upbm affinity estimate (log intensity, higher = more binding, comparable within an allelic series)
- binding signal [3]: 9.98 upbm affinity estimate (log intensity, higher = more binding, comparable within an allelic series)
- binding signal [4]: 9.52 upbm affinity estimate (log intensity, higher = more binding, comparable within an allelic series)
- binding signal [13]: 9.39 upbm affinity estimate (log intensity, higher = more binding, comparable within an allelic series)
- binding signal [5]: 9.51 upbm affinity estimate (log intensity, higher = more binding, comparable within an allelic series)
- binding signal [14]: 8.87 upbm affinity estimate (log intensity, higher = more binding, comparable within an allelic series)

Sequence: AGCGCTTG
- binding signal [1]: 10 upbm affinity estimate (log intensity, higher = more binding, comparable within an allelic series)
- binding signal [15]: 7.96 upbm affinity estimate (log intensity, higher = more binding, comparable within an allelic series)
- binding signal [16]: 8.27 upbm affinity estimate (log intensity, higher = more binding, comparable within an allelic series)
- binding signal [3]: 10.1 upbm affinity estimate (log intensity, higher = more binding, comparable within an allelic series)

Sequence: CGCCCCCG
- binding signal [1]: 10 upbm affinity estimate (log intensity, higher = more binding, comparable within an allelic series)
- binding signal [17]: 9.05 upbm affinity estimate (log intensity, higher = more binding, comparable within an allelic series)
- binding signal [18]: 9.19 upbm affinity estimate (log intensity, higher = more binding, comparable within an allelic series)
- binding signal [19]: 9.27 upbm affinity estimate (log intensity, higher = more binding, comparable within an allelic series)
- binding signal [10]: 8.93 upbm affinity estimate (log intensity, higher = more binding, comparable within an allelic series)
- binding signal [11]: 9.18 upbm affinity estimate (log intensity, higher = more binding, comparable within an allelic series)
- binding signal [20]: 9.26 upbm affinity estimate (log intensity, higher = more binding, comparable within an allelic series)
- binding signal [12]: 9.19 upbm affinity estimate (log intensity, higher = more binding, comparable within an allelic series)
- binding signal [21]: 9.01 upbm affinity estimate (log intensity, higher = more binding, comparable within an allelic series)
- binding signal [3]: 9.94 upbm affinity estimate (log intensity, higher = more binding, comparable within an allelic series)
- binding signal [22]: 8.92 upbm affinity estimate (log intensity, higher = more binding, comparable within an allelic series)
- binding signal [13]: 9.4 upbm affinity estimate (log intensity, higher = more binding, comparable within an allelic series)
- binding signal [23]: 9.12 upbm affinity estimate (log intensity, higher = more binding, comparable within an allelic series)
- binding signal [24]: 9.18 upbm affinity estimate (log intensity, higher = more binding, comparable within an allelic series)
- binding signal [14]: 8.91 upbm affinity estimate (log intensity, higher = more binding, comparable within an allelic series)

Sequence: AAATGGTA
- binding signal [1]: 10.9 upbm affinity estimate (log intensity, higher = more binding, comparable within an allelic series)

Sequence: TTACACAA
- binding signal [1]: 10.5 upbm affinity estimate (log intensity, higher = more binding, comparable within an allelic series)

Sequence: CAATATGG
- binding signal [1]: 10.7 upbm affinity estimate (log intensity, higher = more binding, comparable within an allelic series)
- binding signal [11]: 10 upbm affinity estimate (log intensity, higher = more binding, comparable within an allelic series)
- binding signal [12]: 10.5 upbm affinity estimate (log intensity, higher = more binding, comparable within an allelic series)
